Four molecules from PubChem BioAssay can be followed below.

What is called inhibition is the relative decrease from the control value, in per cent.

Records with an inconclusive call do not appear. The source made the active and inactive calls.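 Rule for the calls, unless noted: active = aptamer binding inhibition above 30%, about 3 SD of noise from non-fluorescent compounds; inactive = inhibition at or below 30%.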

A short description of experiment [1]: yeast TOR pathway RPL19A-GFP modulators, primary screen, cell-based, S. cerevisiae, multiplex flow cytometry (AID 1862; in the data active = percent of DMSO control GFP below about 86%;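 note: lower values mimic rapamycin by blocking the RPL19A rise seen in DMSO cells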). As to conditions: S. cerevisiae RPL19A-GFP strain, flow cytometry fluorescence, 3 h; at 10 µM; stronger effect = lower value. Background: A flow cytometer gives signals particle by particle.
Experiment [2] can be described thus: modulators of MEP2-GFP levels in yeast, primary screen, S. cerevisiae, multiplex flow cytometry (AID 1867;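 active = GFP response, as percent of the DMSO control, above the screen-wide mean plus 3 SD, about 139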;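 note: median GFP channel fluorescence of barcode-gated MEP2-GFP cells measured by flow cytometry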). As to conditions: S. cerevisiae MEP2-GFP strain, 3 h, at 10 µM, stronger effect = higher value, 100% means same as DMSO wells.
Experiment [3] can be described thus: modulators of CIT2-GFP expression in yeast, primary screen, S. cerevisiae, GFP fusion, multiplex flow cytometry (AID 1870;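 active = percent response above a set limit, the screen-wide mean plus 3 SD, cut at about 130% in these data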;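 note: barcoded CIT2-GFP strain pooled with four other GFP strains with rapamycin as positive control; median GFP fluorescence per well over plate mean of DMSO wells so 100% = DMSO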). The conditions noted are these: 3 h, at 10 µM, stronger effect = higher value.
Experiment [4] in a line: modulators of LAP4-GFP expression in yeast, primary screen, S. cerevisiae, multiplex flow cytometry (AID 1873;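 active = GFP signal, as percent of the solvent control, above the screen mean plus 3 SD, about 149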). The conditions noted are these: 3 h, at 10 µM, stronger effect = higher value.
The nature of experiment [5]: modulators of AGP1-GFP expression in yeast TOR pathway, primary screen, cell-based, multiplex flow cytometry, S. cerevisiae (AID 1887;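 active = GFP signal above the screen-wide mean plus 3 SD, that is over about 124.5% of the solvent control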;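 note: AGP1-GFP fusion strain of S. cerevisiae within a five-strain barcoded multiplex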). The conditions noted are these: 3 h, at 10 µM, stronger effect = higher value.
A short description of experiment [6]: inhibitors of CD8+ T cell-vesicle binding, pilot screen, LFA-1/ICAM-1 modulator project, MLPCN validation set, flow cytometry (AID 2523;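 active = response below a set limit, under 55% cells CD8-positive and vesicle-bound, and CD8 cells' 90th-percentile brightness under 279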;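 for vesicle binding response: mean PE anti-B7-1 fluorescence of CD8+ cells relative to row control; 100% = QL9-loaded vesicles with DMSO vehicle in the same plate row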). As to conditions: 2C mouse CD8+ T cells, at 7 µM, stronger effect = lower value; double positive events: measured here: CD8+/vesicle+ event percentage.
In experiment [7] the target is Integrin beta-1 (Homo sapiens) + Integrin alpha-4 (Homo sapiens) (UniProt P13612+P05556). Description: inhibition of HUTS-21 binding to VLA-4, pilot screen, VLA-4 allosteric modulator project, U937 cells, HUTS-21 mAb, flow cytometry, validation set (AID 2674;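 active = inhibition above 50%, about 3 SD of the validation set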;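 note: antibody binding induced by the VLA-4 ligand LDV present at three times its Kd; 0% = LDV ligand with antibody and no compound and 100% = antibody without LDV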). The conditions noted are these: HUTS-21 LIBS mAb binding, at 6.7 µM, stronger effect = higher value, binding induced by LDV ligand.

Experiment [8] in a line: superoxide lowering in aged yeast cells, pilot screen, validation compound set (AID 2706;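 active = superoxide response below 65% of plate, a cut near 3 SD across the whole screen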;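 note: yeast exposed to compound for one week at 30 degrees C before staining; 100% = mean of all compound wells on the same plate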). The conditions noted are these: S. cerevisiae aging, superoxide DHE fluorescence; at 10 µM; stronger effect = lower value.
Experiment [9] addresses Beta-adrenergic receptor kinase 1 (Homo sapiens) (UniProt P25098). Description: GRK2 binders displacing RNA aptamer, biochemical, validation, human GRK2, bead flow cytometry (AID 488806). As to conditions: bead-bound GRK2, FAM-aptamer displacement, at 10 µM, stronger effect = higher value.
Experiment [10] concerns the target Beta-2 adrenergic receptor (Homo sapiens) (UniProt P07550). Put plainly: beta2AR agonists driving receptor internalization, pilot screen, cell-based, FAP fluorogen, flow cytometry, validation set (AID 504459;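 active = percent response above 42, roughly 3 SD of non-fluorescent test compounds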;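 note: agonist-driven loss of surface beta2AR via internalization measured by FAP dye flow cytometry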). The conditions noted are these: Am2.2-beta2AR cells, FAP surface receptor flow cytometry; at 10 µM; stronger effect = higher value.
In experiment [11] the target is AP-2 complex subunit beta (Homo sapiens) (UniProt P63010). Description: inhibitors of arrestin peptide binding to AP2, pilot screen, biochemical, validation set, GST-AP2 beads, flow cytometry (AID 504541;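 active = inhibition above 54%, about 3 SD of non-fluorescent compounds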;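 note: AP2 carries R879A mutation and is captured from E. coli lysate; bead-bound FITC arrestin peptide fluorescence measuring arrestin peptide binding to AP2; 0% = DMSO wells and 100% = excess unlabeled arrestin peptide control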). As to conditions: FITC arrestin peptide, at 10 µM, stronger effect = higher value, AP2 beta2 appendage fragment, R879A mutant.
Experiment [12] in a line: yeast V-ATPase proton transport modulators, S. cerevisiae, pHLuorin, HTS validation (AID 504600; in the data active = response above about 15%;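 note: plate controls were DMSO for no effect and reference compound for full effect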). The conditions noted are these: S. cerevisiae pHLuorin cytosolic pH, at 10 µM, stronger effect = higher value.
Experiment [13] relates to anti-desmoglein-3 scFv antibody binding to human DSG3. Put plainly: inhibitors of anti-DSG3 scFv binding to DSG3, pilot screen, biochemical, validation compound set, bead-based, flow cytometry (AID 588368;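 active = binding below the plate cutoff, the plate median minus 3 SD, with a reading above zero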;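 note: signal is the median channel fluorescence of bead-bound GFP antibody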). The conditions noted are these: Protein G beads, DSG3-Fc, scFv-GFP binding, at 10 µM, stronger effect = lower value.
A short description of experiment [14]: inhibitors of fungal efflux pumps CDR1, CDR2, MDR1, pilot screen, validation compound set, multiplex, phenotypic (AID 588506;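 active = efflux inhibition above 0.42, the validation set average plus 4 SD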;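 note: Nile Red retained in cells so higher fluorescence means more efflux inhibition; 0 = negative control wells and 1 = enniatin B 25 µM full block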). The conditions noted are these: S. cerevisiae pump-expressing triplex, Nile Red efflux flow cytometry; at 10 µM; stronger effect = higher value; the pumps come from Candida albicans.
Experiment [15] has as its target ATP-binding cassette sub-family B member 6 (Homo sapiens) (UniProt Q9NP58). Put plainly: ABCB6 transporter inhibitors, pilot screen, K562-ABCB6 cells, flow cytometry, validation set (AID 588550;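 active = inhibition above the screen-wide mean plus 3 SD, about 51%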;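 note: 0% = DMSO wells and 100% = benzethonium chloride 70 µM positive control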). As to conditions: K562-ABCB6 porphyrin accumulation, 1 h, at 10 µM, stronger effect = higher value.
Experiment [16] in a line: promoters of myeloid differentiation in arrested cells, primary screen, cell-based, GFP/MAC1 double positive, flow cytometry, validation set (AID 588685;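 active = differentiation response of at least 50%, scaled between solvent and reference control, from cells with both markers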;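 note: compound exposure lasts four days before antibody staining and flow analysis; 0% = DMSO wells and 100% = 5 µM fulvestrant positive control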). As to conditions: ER-HoxA9 marrow cells, stronger effect = higher value, normalized: vehicle 0, fulvestrant 100.
Experiment [17] can be described thus: RPL19A-GFP modulators, yeast TOR pathway, confirmation, cell-based, S. cerevisiae, flow cytometry, cherry picks, mother/daughter gates (AID 2270;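 active = GFP response below 50% of the DMSO control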). As to conditions: S. cerevisiae RPL19A-GFP strain, 3 h, at 10 µM, stronger effect = lower value, 100 = same GFP as DMSO wells.
The nature of experiment [18]: LAP4-GFP expression modulators in yeast, confirmation, cell-based, cherry picks, flow cytometry, mother/daughter gates (AID 2271;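 active = GFP response above 150% of the DMSO control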;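 note: ratio of sample to DMSO plate mean so 100% equals DMSO level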). The conditions noted are these: S. cerevisiae LAP4-GFP strain, 3 h, at 10 µM, stronger effect = higher value, 100 means same as DMSO control.
Experiment [19] is described as follows: modulators of MEP2-GFP levels in yeast, confirmation, S. cerevisiae, flow cytometry GFP, cherry picks (AID 2272;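 active = GFP response above 150% of the DMSO control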;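 note: ratio of well signal to plate DMSO mean so 100% equals DMSO level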). The conditions noted are these: S. cerevisiae MEP2-GFP strain, 3 h, at 10 µM, stronger effect = higher value.
Experiment [20] in a line: modulators of CIT2-GFP expression in yeast, confirmation, S. cerevisiae, GFP fusion, cherry picks, mother/daughter gates (AID 2274;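 active = GFP response above 150% of the DMSO level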). As to conditions: S. cerevisiae CIT2-GFP strain, flow cytometry, 3 h, at 10 µM, stronger effect = higher value.
[21] abbreviates: measured here: daughter cell gate.
[22] abbreviates: measured here: mother cell gate.

Sequence of Integrin beta-1 (Homo sapiens) + Integrin alpha-4 (Homo sapiens) (P05556 whole entry, looked up): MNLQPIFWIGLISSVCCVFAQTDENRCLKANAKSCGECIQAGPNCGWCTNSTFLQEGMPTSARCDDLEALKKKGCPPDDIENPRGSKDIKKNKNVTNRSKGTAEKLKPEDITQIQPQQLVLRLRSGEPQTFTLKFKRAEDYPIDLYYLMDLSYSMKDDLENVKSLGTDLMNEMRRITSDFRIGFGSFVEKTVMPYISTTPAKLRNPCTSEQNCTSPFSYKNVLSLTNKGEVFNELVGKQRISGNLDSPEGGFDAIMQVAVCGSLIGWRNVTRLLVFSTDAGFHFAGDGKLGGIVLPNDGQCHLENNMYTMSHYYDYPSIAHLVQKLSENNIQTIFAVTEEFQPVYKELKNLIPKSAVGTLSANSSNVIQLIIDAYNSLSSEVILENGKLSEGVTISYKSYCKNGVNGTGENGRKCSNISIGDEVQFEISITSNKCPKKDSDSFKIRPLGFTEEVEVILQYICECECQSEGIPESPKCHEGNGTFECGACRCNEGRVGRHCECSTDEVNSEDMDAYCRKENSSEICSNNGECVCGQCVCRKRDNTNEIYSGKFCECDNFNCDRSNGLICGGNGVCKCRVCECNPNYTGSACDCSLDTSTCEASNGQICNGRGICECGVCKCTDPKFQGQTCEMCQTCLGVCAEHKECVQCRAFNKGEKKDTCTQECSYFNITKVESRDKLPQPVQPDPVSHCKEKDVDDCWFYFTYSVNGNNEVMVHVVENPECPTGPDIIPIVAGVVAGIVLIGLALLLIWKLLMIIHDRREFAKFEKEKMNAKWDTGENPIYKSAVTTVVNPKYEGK
Sequence of Integrin beta-1 (Homo sapiens) + Integrin alpha-4 (Homo sapiens) (P13612 whole entry, looked up): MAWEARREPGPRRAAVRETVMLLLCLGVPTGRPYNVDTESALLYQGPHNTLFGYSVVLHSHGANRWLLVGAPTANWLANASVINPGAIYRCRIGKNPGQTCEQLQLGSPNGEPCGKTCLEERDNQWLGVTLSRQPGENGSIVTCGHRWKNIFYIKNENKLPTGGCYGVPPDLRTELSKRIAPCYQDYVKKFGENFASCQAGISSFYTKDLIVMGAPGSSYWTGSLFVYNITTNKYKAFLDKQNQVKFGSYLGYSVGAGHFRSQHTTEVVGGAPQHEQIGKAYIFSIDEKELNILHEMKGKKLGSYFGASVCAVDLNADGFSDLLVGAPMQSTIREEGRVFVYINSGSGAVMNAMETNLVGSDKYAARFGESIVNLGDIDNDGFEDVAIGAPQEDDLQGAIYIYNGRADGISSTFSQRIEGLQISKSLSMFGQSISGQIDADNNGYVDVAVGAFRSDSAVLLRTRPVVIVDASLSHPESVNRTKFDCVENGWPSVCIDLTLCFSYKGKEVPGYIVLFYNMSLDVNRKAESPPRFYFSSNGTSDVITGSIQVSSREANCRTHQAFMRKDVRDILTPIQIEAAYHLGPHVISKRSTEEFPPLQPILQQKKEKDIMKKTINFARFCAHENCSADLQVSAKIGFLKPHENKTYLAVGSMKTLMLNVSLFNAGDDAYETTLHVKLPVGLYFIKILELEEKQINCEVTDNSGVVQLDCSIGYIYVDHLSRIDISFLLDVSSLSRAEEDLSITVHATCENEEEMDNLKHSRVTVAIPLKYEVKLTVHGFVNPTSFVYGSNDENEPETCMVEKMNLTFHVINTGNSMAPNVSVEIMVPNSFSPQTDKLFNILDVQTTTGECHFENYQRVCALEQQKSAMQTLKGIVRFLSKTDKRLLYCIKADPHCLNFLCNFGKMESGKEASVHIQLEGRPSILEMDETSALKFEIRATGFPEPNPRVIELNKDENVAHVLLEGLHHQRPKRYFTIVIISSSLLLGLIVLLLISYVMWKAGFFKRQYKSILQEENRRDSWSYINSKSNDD
Sequence of Beta-adrenergic receptor kinase 1 (Homo sapiens) (P25098 whole entry, looked up): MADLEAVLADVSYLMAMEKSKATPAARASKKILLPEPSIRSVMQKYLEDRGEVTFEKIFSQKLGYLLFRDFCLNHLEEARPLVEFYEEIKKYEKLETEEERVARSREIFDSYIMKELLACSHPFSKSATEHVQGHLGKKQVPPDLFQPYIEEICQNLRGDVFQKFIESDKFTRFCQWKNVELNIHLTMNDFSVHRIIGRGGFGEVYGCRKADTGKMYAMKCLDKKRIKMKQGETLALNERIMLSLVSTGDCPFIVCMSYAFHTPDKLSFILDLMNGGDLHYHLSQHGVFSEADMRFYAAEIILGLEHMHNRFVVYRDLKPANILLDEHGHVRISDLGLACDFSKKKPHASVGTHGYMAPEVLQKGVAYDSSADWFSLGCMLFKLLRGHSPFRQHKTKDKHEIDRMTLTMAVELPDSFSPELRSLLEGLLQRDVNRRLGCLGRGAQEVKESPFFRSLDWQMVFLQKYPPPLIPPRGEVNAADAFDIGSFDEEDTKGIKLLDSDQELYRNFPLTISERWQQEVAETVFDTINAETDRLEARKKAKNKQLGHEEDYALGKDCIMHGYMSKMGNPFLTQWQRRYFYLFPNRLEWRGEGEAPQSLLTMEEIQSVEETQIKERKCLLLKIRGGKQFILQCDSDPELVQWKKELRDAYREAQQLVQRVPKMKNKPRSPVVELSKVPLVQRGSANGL
Sequence of ATP-binding cassette sub-family B member 6 (Homo sapiens) (Q9NP58 whole entry, looked up): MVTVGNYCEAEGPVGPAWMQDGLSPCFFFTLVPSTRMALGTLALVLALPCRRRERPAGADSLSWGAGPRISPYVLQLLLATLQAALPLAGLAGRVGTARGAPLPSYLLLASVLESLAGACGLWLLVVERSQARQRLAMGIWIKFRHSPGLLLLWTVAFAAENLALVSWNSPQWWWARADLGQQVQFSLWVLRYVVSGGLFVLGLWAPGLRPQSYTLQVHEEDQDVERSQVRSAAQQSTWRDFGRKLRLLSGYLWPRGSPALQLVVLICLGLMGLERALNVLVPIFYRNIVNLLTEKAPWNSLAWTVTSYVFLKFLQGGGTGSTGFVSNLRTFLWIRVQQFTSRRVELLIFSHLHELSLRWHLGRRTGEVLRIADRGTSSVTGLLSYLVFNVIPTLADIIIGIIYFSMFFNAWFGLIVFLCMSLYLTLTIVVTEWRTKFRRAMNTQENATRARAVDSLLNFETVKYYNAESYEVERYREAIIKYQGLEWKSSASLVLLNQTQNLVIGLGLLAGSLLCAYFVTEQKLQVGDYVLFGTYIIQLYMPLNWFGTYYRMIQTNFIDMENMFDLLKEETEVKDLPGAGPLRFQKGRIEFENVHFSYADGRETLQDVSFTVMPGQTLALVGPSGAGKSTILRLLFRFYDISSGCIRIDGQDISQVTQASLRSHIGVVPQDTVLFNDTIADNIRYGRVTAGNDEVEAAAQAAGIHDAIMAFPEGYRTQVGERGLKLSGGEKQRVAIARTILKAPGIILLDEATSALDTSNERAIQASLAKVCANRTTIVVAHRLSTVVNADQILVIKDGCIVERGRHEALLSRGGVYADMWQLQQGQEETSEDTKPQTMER
Sequence of AP-2 complex subunit beta (Homo sapiens) (P63010 whole entry, looked up, the tested form may be a part, one chain of several): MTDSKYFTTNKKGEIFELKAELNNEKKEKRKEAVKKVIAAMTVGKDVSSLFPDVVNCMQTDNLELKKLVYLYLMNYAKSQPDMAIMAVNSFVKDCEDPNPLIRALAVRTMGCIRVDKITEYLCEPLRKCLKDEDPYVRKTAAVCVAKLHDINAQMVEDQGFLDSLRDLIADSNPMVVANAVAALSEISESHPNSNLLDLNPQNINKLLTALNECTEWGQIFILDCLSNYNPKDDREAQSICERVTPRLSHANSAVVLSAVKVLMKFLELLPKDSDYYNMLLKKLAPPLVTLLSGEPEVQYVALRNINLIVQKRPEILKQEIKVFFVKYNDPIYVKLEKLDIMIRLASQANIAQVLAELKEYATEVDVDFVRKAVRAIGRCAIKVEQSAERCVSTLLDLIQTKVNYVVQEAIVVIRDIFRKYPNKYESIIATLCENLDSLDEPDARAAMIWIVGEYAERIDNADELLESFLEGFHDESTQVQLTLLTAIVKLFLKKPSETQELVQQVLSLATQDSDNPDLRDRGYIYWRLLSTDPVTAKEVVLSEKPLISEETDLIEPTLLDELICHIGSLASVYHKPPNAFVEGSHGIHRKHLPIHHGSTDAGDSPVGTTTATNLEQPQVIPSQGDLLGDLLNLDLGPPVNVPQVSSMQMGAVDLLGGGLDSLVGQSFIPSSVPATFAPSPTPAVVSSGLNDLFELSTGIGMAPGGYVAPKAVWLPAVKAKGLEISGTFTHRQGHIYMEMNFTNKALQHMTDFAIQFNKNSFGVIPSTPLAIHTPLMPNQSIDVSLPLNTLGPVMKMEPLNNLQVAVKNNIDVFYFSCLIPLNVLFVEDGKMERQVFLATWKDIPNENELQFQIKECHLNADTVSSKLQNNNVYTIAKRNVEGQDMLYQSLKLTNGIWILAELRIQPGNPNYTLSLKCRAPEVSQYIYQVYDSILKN
Sequence of Beta-2 adrenergic receptor (Homo sapiens) (P07550 whole entry, looked up): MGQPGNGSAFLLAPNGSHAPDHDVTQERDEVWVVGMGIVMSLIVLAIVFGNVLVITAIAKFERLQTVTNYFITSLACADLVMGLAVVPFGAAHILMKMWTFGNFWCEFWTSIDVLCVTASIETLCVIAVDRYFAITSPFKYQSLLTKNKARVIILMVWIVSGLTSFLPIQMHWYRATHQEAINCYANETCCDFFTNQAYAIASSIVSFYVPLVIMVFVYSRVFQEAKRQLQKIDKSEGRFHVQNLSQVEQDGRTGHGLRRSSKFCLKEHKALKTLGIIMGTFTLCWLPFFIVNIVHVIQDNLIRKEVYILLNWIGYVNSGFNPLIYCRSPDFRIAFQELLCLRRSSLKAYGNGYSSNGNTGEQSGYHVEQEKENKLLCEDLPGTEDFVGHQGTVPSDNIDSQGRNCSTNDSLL

Regarding `CC(C)CCn1c(N2CCc3ccccc3C2)nc2c1c(=O)[nH]c(=O)n2C`, the percent of DMSO control GFP in experiment [1] was 92.6% (inactive). Moreover, the GFP response vs DMSO was 128% (inactive) in experiment [2] and 83.1% (inactive) in experiment [4]. In [3], the percent response of DMSO control was 108% (inactive). Moreover, the GFP response, % of DMSO in [5] is 83.3% (inactive). The molecule also showed a double positive events in experiment [6] of 54.4%. The vesicle binding response in [6] was 184% (inactive). Besides, the values for the inhibition in experiment [7], in experiment [11] and in experiment [15] were -6.15% (inactive), 2.58% (inactive) and 12% (inactive), respectively. For the same molecule, in experiment [8], the superoxide response (% of plate) was 98% (inactive). Besides, in experiment [9], the aptamer binding inhibition is -2% (inactive). Also, the figures for the response in experiment [10] and in experiment [12] were -18.6% (inactive) and 2.15% (inactive), respectively. Also, in experiment [13], the binding (% of control) is 104% (inactive). Besides, the efflux inhibition (fraction of control) in experiment [14] is -0.24 (inactive). Further, in experiment [16], the differentiation response is -4.91% (inactive).

Consider `CCN(CC)c1ccc2cc(-c3nc(-c4ccc(OC)cc4)cs3)c(=O)oc2c1`, for which the GFP response vs DMSO in [17] is 105% (inactive); in experiment [17] (setting [21]), 103%; in experiment [17] (setting [22]), 106%; in [19], 180% (active). For the same molecule, the GFP response relative to DMSO in experiment [18] was 138% (inactive); in [18] (measured here: daughter cell gate response) it was 132%; in experiment [18] (measured here: mother cell gate response), 135%. Further, the GFP response, % of DMSO in experiment [20] is 160% (active); in experiment [20] (setting [21]), 152%; in experiment [20] (setting [22]), 149%.

On to `C=CCC1(Cl)C(=O)C(Cl)=C(N2CCOCC2)C1(OC)OC` (stereo unspecified), for which the percent of DMSO control GFP in experiment [1] was 101% (inactive). For the same molecule, the results for the GFP response vs DMSO in experiment [2] and in experiment [4] were 94.1% (inactive) and 99.1% (inactive), respectively. In experiment [3], the percent response of DMSO control is 108% (inactive). In addition, the GFP response, % of DMSO in experiment [5] was 95.2% (inactive). Further, the double positive events in experiment [6] amounted to 59.1%. The vesicle binding response in experiment [6] was 167% (inactive). The results for the inhibition in [7], in [11] and in experiment [15] were -4.52% (inactive), -0.19% (inactive) and 8% (inactive), respectively. Moreover, the superoxide response (% of plate) in [8] is 102% (inactive). Also, the aptamer binding inhibition in experiment [9] is 2% (inactive). The response in [10] is -2.88% (inactive); in experiment [12], -0.35% (inactive). In addition, in [13], the binding (% of control) was 98.9% (inactive). Further, the efflux inhibition (fraction of control) in [14] was -0.21 (inactive). Besides, the differentiation response in experiment [16] is -4% (inactive).

For `OC(CCCN1CCC(O)(c2ccc(Cl)cc2)CC1)c1ccc(F)cc1` (stereo unspecified), the percent of DMSO control GFP in experiment [1] was 99.6% (inactive). The GFP response vs DMSO in experiment [2] is 103% (inactive); in experiment [4], 101% (inactive). Moreover, in experiment [3], the percent response of DMSO control was 108% (inactive). Further, in [5], the GFP response, % of DMSO is 106% (inactive). For the same molecule, the double positive events in experiment [6] amounted to 49.2%. In [6], the vesicle binding response was 168% (inactive). Also, the inhibition in [7] is -14.5% (inactive); in experiment [11], -4.86% (inactive); in experiment [15] it was -1% (inactive). Moreover, the superoxide response (% of plate) in [8] was 96% (inactive). In addition, the aptamer binding inhibition in experiment [9] was -3% (inactive). Moreover, the response is 5.29% (inactive) in experiment [10] and -0.08% (inactive) in [12]. Also, the binding (% of control) in experiment [13] was 104% (inactive). Besides, the efflux inhibition (fraction of control) in experiment [14] is -0.005 (inactive). In addition, in experiment [16], the differentiation response was 10.1% (inactive).
